Screens deposited in PubChem by National Center for Advancing Translational Sciences (NCATS).
CCT chaperon mod: modulators of cytosolic chaperonin (CCT/TRiC) activity; AID 651819; purified chaperonin ATPase assay, HTRF ADP detection, 30 min; activity change, % (no concentration beside the values), hits read low; 360,000 compounds, 0.3% hits; in the data active means activity change below about -30%
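TRiC (40 or 20 nM final, by batch activity) in 30 mM Tris pH 7.4, 100 mM KCl, 5 mM MgCl2, 1 mM DTT was treated with compound at 76 uM single dose, then 10 uM ATP, 30 min at 37 °C. ADP was read by HTRF Transcreener.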
PLK1 PBD block: inhibitors of human PLK1 polo-box domain binding; 360,000 compounds, 2.8% hits; Plk1 PBD binding of FITC phosphopeptide, fluorescence polarization; Potency, µM, hits mostly inhibitors; P53350; further: series mostly up to about 57 µM; nearly all actives have a fitted effect of over 65% in size
Target sequence (P53350 whole entry, looked up, the tested form may be a part): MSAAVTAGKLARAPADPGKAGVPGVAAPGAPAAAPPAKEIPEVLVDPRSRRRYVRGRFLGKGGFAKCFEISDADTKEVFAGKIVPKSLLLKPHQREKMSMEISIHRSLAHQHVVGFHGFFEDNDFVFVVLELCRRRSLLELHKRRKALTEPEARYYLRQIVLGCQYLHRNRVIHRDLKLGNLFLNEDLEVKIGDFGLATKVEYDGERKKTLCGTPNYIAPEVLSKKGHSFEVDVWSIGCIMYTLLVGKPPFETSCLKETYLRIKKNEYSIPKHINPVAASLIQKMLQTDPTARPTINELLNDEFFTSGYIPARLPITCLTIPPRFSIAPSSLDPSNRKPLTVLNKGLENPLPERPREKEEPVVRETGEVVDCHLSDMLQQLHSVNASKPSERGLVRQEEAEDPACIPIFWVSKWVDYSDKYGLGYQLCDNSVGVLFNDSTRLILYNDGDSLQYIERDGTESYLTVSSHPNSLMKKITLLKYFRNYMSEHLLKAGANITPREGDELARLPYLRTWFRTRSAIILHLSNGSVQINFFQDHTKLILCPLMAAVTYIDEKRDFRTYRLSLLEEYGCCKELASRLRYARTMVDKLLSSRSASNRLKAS
MmCpn inh: inhibitors of Methanococcus maripaludis chaperonin TRiC (MmCpn). purified Mm-Cpn ATPase, ADP Transcreener TR-FRET. Potency, µM (titrated, usually from 76.9 µM), usual class: inhibitors. 330,000 compounds, 0.031% hits. AID 504842; further: nearly all actives have a fitted effect of over 80% in size
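25 nM Mm-CPN + cpd, 10 min 37°C; + 10 uM ATP, 30 min 37°C; buffer 30 mM Tris pH 7.4, 100 mM KCl, 5 mM MgCl2, 1 mM DTT; Transcreener ADP HTRF detection 30 min RT.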
G9a block: G9a (human) methyltransferase inhibition. Q96KQ7. G9a H3K9 monomethylation, AlphaScreen, 2 h. Potency, µM (top dose mostly 102 µM), actives largely listed as inhibitors. 350,000 compounds, 8.8% hits; further: nearly all actives have a fitted effect of over 75% in size
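Readings reflect AlphaScreen signal from monomethyl-H3K9 antibody detection. HMT at 20 nM; substrate b-H3K9 500 nM; cofactor SAM 20 uM; 2 h RT reaction; compounds tested as titrations in qHTS with 15 min preincubation.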
Sfp inh: blocks B. subtilis Sfp PPTase activity. Q9F4F7. Biochemical Sfp PPTase activity, qHTS. Potency, µM, most hits filed as inhibitors. 310,000 compounds, 3.5% hits;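 further: the enzyme is Sfp with the accession as filed and its product quenches rhodamine fluorescence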
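Fluorescence-quenching assay: 15 nM Sfp-PPTase preincubated 15 min at room temperature with compound, then 5 uM rhodamine-CoA and 12.5 uM BHQ-2-labelled YbbR peptide added. Fluorescence (ex 525/em 598 nm) read at start and after 30 min; difference gives rate.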
VDR inh: blocks the human vitamin D receptor; 400,000 compounds, 0.93% hits; VDR-SRC2-3 peptide fluorescence polarization, 2 h; Potency, µM, actives largely listed as inhibitors
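Two reagent solutions held at 4 deg C in the dark were dispensed, compounds pinned at 23 nl, and the mixture incubated 2 h at room temperature. Read-out: fluorescence polarization of VDR–SRC2-3 peptide binding.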
Large screens that a line does not name were inactive. Shown are actives, neighbours in structure and some others; about 10% of the full set was active somewhere. Unless noted, the call rests on the fitted dose curve; in most records, active means well fitted curve in the direction sought with a large enough effect; inconclusive means small, poorly fitted or top-dose-only effect, or another doubt; inactive means no such curve, though single readings can be large; an effect the other way counts as inactive or inconclusive.

CC(C)(C)OC(=O)N1O[C@H]2C[C@@H]1[C@@H]1[C@@H]2N=NN1C12CC3CC(CC(C3)C1)C2	none (no result: G9a block, Sfp inh)
Cc1ccc(C(=O)O)cc1-c1ccc(/C=C2\SC(=O)N(CC(=O)Nc3ccccc3)C2=O)o1	PLK1 PBD block inconclusive, G9a block 7.1µM, Sfp inh 18µM
CCCOc1ccc(N2C(=O)CC(N(CCC)C(=O)CCC(=O)O)C2=O)cc1 (configuration not stated)	none
COc1cccc(-n2ccn(CC(=O)c3ccc(F)cc3)c(=O)c2=O)c1	none (no result: CCT chaperon mod, PLK1 PBD block, MmCpn inh, Sfp inh)
CCCn1c(N)c(C(=O)CN(C)CC(=O)Nc2ccc(C)cc2)c(=O)[nH]c1=O	G9a block 44.7µM (no result: Sfp inh)
C=C(C)CN(CC)C(=O)CSc1ccc(S(=O)(=O)N2CCN(C)CC2)cn1	G9a block 45µM (no result: Sfp inh)
COc1cc(C(=O)NC(=S)NNC(=O)[C@H]2C[C@@H]2c2ccccc2)cc(OC)c1OC	G9a block 39.8µM
CC(C)(C)NCc1cc(Br)ccc1OCc1cccs1	G9a block 18µM
CCOc1ccccc1C(=O)N/N=C/c1coc2ccc(Cl)cc2c1=O	none
CCc1ccc(NC(=O)CN2CCN(C3CCCCC3)C(=O)C2=O)cc1	none (no result: CCT chaperon mod, PLK1 PBD block, MmCpn inh, Sfp inh)
Cc1ccc(-c2ccc(C(=O)Nc3cccc(F)c3)o2)c2ccccc12	MmCpn inh inconclusive, G9a block 16µM, Sfp inh 71µM
COc1cc(C2CC(=O)Nc3cc4c(cc32)OCCO4)cc(OC)c1O (configuration not stated)	G9a block inconclusive (no result: CCT chaperon mod, PLK1 PBD block, MmCpn inh, Sfp inh)
Cc1cccc(C)c1N1CCN(C(=O)Cn2cncn2)CC1	PLK1 PBD block inconclusive, G9a block 18µM
CCc1ccc(-c2nc(CN3CCCC(C(=O)N4CCN(c5cc(Cl)ccc5C)CC4)C3)c(C)o2)cc1 (configuration not stated)	G9a block 8.9µM (no result: CCT chaperon mod, PLK1 PBD block, MmCpn inh, Sfp inh)
CC(NC(=O)NCCCn1ccnc1)(C(F)(F)F)C(F)(F)F	none
COCCNC(=O)C(c1ccc(C)o1)N(CC1CCCO1)C(=O)Cn1nnc2ccccc21 (configuration not stated)	G9a block 50µM
O=c1nc(N/N=C/c2c[nH]c3ccccc23)cn[nH]1	Sfp inh 50µM (no result: G9a block)
COCCn1c(C)cc2c(c1=O)C(c1ccccc1F)C(C#N)=C(N)O2 (configuration not stated)	none
COc1cc2nc(N3CCN(C(=O)[C@@H]4COc5ccccc5O4)CC3)nc(N)c2cc1OC	G9a block inconclusive (no result: CCT chaperon mod, PLK1 PBD block, MmCpn inh)
COc1ccc(C(=O)Nc2cccc(/C=C(\CCC(=O)O)c3nc4ccccc4s3)c2)cc1	PLK1 PBD block 11µM, VDR inh inconclusive
Cc1nn(CC(=O)N2CCCCC2)c(=O)c2cc3occc3n12	none (no result: CCT chaperon mod, PLK1 PBD block, MmCpn inh, Sfp inh)
CCOC(=O)c1[nH]c2cc(OC)c(OC)cc2c1NC(=O)C(C)N1CCN(Cc2ccccc2)CC1 (configuration not stated)	G9a block 45µM
C#CCOCCOCCOCCNc1nc(N2CCN(C(=O)[C@H]([C@@H](C)CC)n3cc([C@@H](N)Cc4ccc(O)cc4)nn3)CC2)nc(N2CCN(C(=O)[C@H](Cc3cc4ccccc4[nH]3)n3cc([C@@H](N)C(C)CC)nn3)CC2)n1 (some centres not stated)	G9a block inconclusive (no result: CCT chaperon mod, PLK1 PBD block, MmCpn inh, VDR inh)
CC(=O)O[C@H]1C(=O)[C@@]2(C)C([C@H](OC(=O)c3ccccc3)[C@]3(O)C[C@H](OC(=O)[C@H](O)[C@@H](NC(=O)c4ccccc4)c4ccccc4)C(C)=C1C3(C)C)[C@]1(OC(C)=O)CO[C@@H]1C[C@@H]2O (some centres not stated)	Sfp inh 44.7µM (no result: CCT chaperon mod, PLK1 PBD block, MmCpn inh)
CCCN(CCC)CCNc1c(NC2CCN(C(=O)OCC)CC2)c(=O)c1=O	none
CCOC(=O)C1CCN(C(=O)c2oc3ccc(S(=O)(=O)N4CC(C)CC(C)C4)cc3c2C)CC1 (configuration not stated)	G9a block 14µM
COc1cccc(-n2c(SCC(N)=O)nc3c([nH]c4ccccc43)c2=O)c1	Sfp inh 20µM
Cc1noc(C)c1COc1ccccc1C(=O)N1CCN(S(=O)(=O)c2cccc([N+](=O)[O-])c2)CC1	CCT chaperon mod -56.9 (no result: Sfp inh)
CCOC(=O)N1CCN(C(=S)NC(=O)c2ccc(F)cc2)CC1	G9a block 28µM
Cc1ccc(C(=O)N/N=C\c2ccc(-c3ccc([N+](=O)[O-])cc3)o2)cn1	none (no result: G9a block)
CCCCSc1nc(NCc2ccco2)c2c3c(sc2n1)COC(C)(C)C3	G9a block 50µM, Sfp inh inconclusive
CN(CC(=O)Nc1ccc(Cl)c(C(F)(F)F)c1)C(=O)c1ccc(N2CCOCC2)c([N+](=O)[O-])c1	G9a block 32µM (no result: Sfp inh)
COc1ccc(N2CC(C)Cn3c2nc2c3c(=O)n(CCc3ccccc3)c(=O)n2C)cc1 (configuration not stated)	G9a block 3.2µM
COc1ccc2c(c1)SCCC2=O	none
CC1Cc2cc(S(=O)(=O)CCC(=O)NCc3ccccc3Cl)ccc2N1C(=O)C1CC1 (configuration not stated)	none (no result: CCT chaperon mod, PLK1 PBD block, MmCpn inh, Sfp inh)
